{"source": "the supplement of paper PMC10338343", "note": "± gives the standard deviation.", "data": [{"tested_on": "MILI (PIWIL2) piRISC loaded with L1MC piRNA (26 nt)", "experiment": "pre-steady-state target cleavage rate (min^-1); guide: L1MC piRNA 5'p-UAACUAAAUACUAUGCAAGCUGUAGG; higher = faster piRNA-guided slicing of the target", "settings": "auxiliary factor: 500 nM mouse GTSF1", "in_short": "(§1)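 The method was Cleave-'n-Seq, in which uncleaved targets from a transcribed, DNA-blocked target RNA library were sequenced after exposure to active affinity-purified piRISC carrying one synthetic guide, with or without GTSF1 partner protein. Reactions contained 0.1 nM library, 1 nM piRISC and, where present, 500 nM GTSF1 in HEPES–potassium acetate buffer at 33 °C for 0–8 or 0–960 min. Reads were normalised to depth and to weakly complementary targets, three trials were pooled, and k3 was capped at 0.0001 min^-1. The pre-steady-state cleavage rate came from a burst-and-steady-state fit.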", "values": [{"sequence": "UCCUGGAUGUCGUUGCAAAGUAUUAAGUUA", "pre-steady-state target cleavage rate": "0.0094 ± 0.0044"}, {"sequence": "UCCUGGAUGUCCUUCCAUAGUAUUUAGUAA", "pre-steady-state target cleavage rate": "0.0112 ± 0.0045"}, {"sequence": "UCCUGCUACAGCUUGCAUUCUAUUUAGUAA", "pre-steady-state target cleavage rate": "0.0252 ± 0.0088"}, {"sequence": "UCCUCCUACAGCUUGCAUAGUUAUUUCAAA", "pre-steady-state target cleavage rate": "0.0507 ± 0.016"}, {"sequence": "UCCUGCUACAGCAAGCAUAGUAUUUACAAA", "pre-steady-state target cleavage rate": "0.191 ± 0.055"}, {"sequence": "UCCUGGAACAGCUUGCAUAGUAUAAUGAAA", "pre-steady-state target cleavage rate": "0.0341 ± 0.013"}, {"sequence": "UCCUGGAACAGCAUGCAUAGUAUUUACUUA", "pre-steady-state target cleavage rate": "0.221 ± 0.034"}, {"sequence": "UCCUGGAACACGUUGCAUAGUAUUUACAAA", "pre-steady-state target cleavage rate": "0.0879 ± 0.017"}, {"sequence": "UCCUGGAUGAGCUUGCAAAGUAUUUAGAUA", "pre-steady-state target cleavage rate": "0.117 ± 0.022"}, {"sequence": "UCCUGGAUGUCGAAGCAUAGUAUUUAGUUC [g2:g16:cont:t1C]", "pre-steady-state target cleavage rate": "0.0284 ± 0.0076"}, {"sequence": "UCCUGGAUCAGGAUGCAUAGUAUUUAGAAA", "pre-steady-state target cleavage rate": "0.0525 ± 0.011"}, {"sequence": "UCCUGGAUCAGCUUGCAAUGUAUUUACAAA", "pre-steady-state target cleavage rate": "0.0196 ± 0.0061"}, {"sequence": "UCCUGGAUGACGAUGCAUAGUAUUUAGAAA", "pre-steady-state target cleavage rate": "0.139 ± 0.035"}, {"sequence": "UCCUGGAACAGCUUGCAAUGUAUUUAGAAA", "pre-steady-state target cleavage rate": "0.0719 ± 0.018"}, {"sequence": "UCCUGGAUGAGCUUGCAUACUAUUAAGUUA", "pre-steady-state target cleavage rate": "0.00607 ± 0.0038"}, {"sequence": "UCCUGGAUGUGCUUGCUUAGAAUUUAGUUA", "pre-steady-state target cleavage rate": "0.00417 ± 0.0032"}, {"sequence": "UCCUGGAACAGCUUGCAUAGUAAUUACUUA", "pre-steady-state target cleavage rate": "0.023 ± 0.0082"}, {"sequence": "UCCUCCAUGAGCUUGCAUAGUAUUUUCAAA", "pre-steady-state target cleavage rate": "0.0168 ± 0.0069"}, {"sequence": "UCCUGGAACAGCAAGCAUAGUAUUUAGUAA", "pre-steady-state target cleavage rate": "0.271 ± 0.025"}, {"sequence": "UCCUGGAACAGCUUGCAUAGUUUUUACUUA", "pre-steady-state target cleavage rate": "0.0363 ± 0.011"}, {"sequence": "UCCUGGAUCAGCUUGCUAUGUAUUUAGAAA", "pre-steady-state target cleavage rate": "0.00524 ± 0.0033"}, {"sequence": "UCCUCCUACAGCUUGCAUAGUUAAUUCAAA", "pre-steady-state target cleavage rate": "0.0506 ± 0.016"}, {"sequence": "UCCUGGAUGAGCUUGCAUAGAAUAUAGUUA", "pre-steady-state target cleavage rate": "0.0218 ± 0.0083"}, {"sequence": "UCCUGGAACAGCUUGCAUAGAUAUUAGUAA", "pre-steady-state target cleavage rate": "0.0101 ± 0.0057"}, {"sequence": "UCCUGGUACACGUUGCAUAGUAUUUAGUAA", "pre-steady-state target cleavage rate": "0.166 ± 0.038"}, {"sequence": "UCCUGGAUGACGAUGCAUAGUAUUUACAAA", "pre-steady-state target cleavage rate": "0.0245 ± 0.011"}, {"sequence": "UCCUGGAACAGCUUGCAUAUAUUUAGUUA", "pre-steady-state target cleavage rate": "0.0331 ± 0.0059"}, {"sequence": "UCCUGGAUGAGGUUGCAUACUAUUUAGUUA", "pre-steady-state target cleavage rate": "0.0167 ± 0.006"}, {"sequence": "UCCUGGAUCAGCUUGCAUAGUAUUUAGCUUA", "pre-steady-state target cleavage rate": "0.149 ± 0.021"}, {"sequence": "UCCUGGAUGUCCUUGCAUAGUAUUUGUUA", "pre-steady-state target cleavage rate": "0.0123 ± 0.0057"}, {"sequence": "UCCUGGUACAGCUUGCAUAGUAUUUUCAAA", "pre-steady-state target cleavage rate": "0.109 ± 0.027"}, {"sequence": "UCCUCCUACAGCUUGCUAUGUAUUUAGAAA", "pre-steady-state target cleavage rate": "0.00902 ± 0.0042"}]}, {"tested_on": "MILI (PIWIL2) piRISC loaded with L1MC piRNA (26 nt)", "experiment": "pre-steady-state target cleavage rate (min^-1); guide: L1MC piRNA 5'p-UAACUAAAUACUAUGCAAGCUGUAGG; MIWI and MILI are mouse PIWI proteins and EfPiwi is from a freshwater sponge; tags in brackets are library labels; higher = faster piRNA-guided slicing of the target", "settings": "auxiliary factor: none (no GTSF1)", "in_short": "as §1", "values": [{"sequence": "UCCUGGUACAGCUUGCAUACAAUUUAGUUA", "pre-steady-state target cleavage rate": "0.00451 ± 0.0027"}, {"sequence": "UCCUGGAUGUCGAACGAUAGUUAAUAGUUA", "pre-steady-state target cleavage rate": "< 0.0001"}, {"sequence": "UCCUGGAUGUCGAACGUUAGUAUAUAGUUA", "pre-steady-state target cleavage rate": "< 0.0001"}, {"sequence": "UCCUGGAUGUCGAACGUAAGAUAUUUAGUUA", "pre-steady-state target cleavage rate": "< 0.0001"}, {"sequence": "UCCUGGAUGUCGAAGCAUAGUAUUUGUUA", "pre-steady-state target cleavage rate": "< 0.0001"}, {"sequence": "UCCUGCUACAGCUUGCAUAGAUAUUAGAAA", "pre-steady-state target cleavage rate": "< 0.0001"}, {"sequence": "UCCUGGAUGUCGAAGCAUACAUUUUAGUUA", "pre-steady-state target cleavage rate": "< 0.0001"}, {"sequence": "UCCUGGAUGUCGAACCAUAGUAUUAUGUUA", "pre-steady-state target cleavage rate": "< 0.0001"}]}]}
